Measurements: PubChem BioAssay (NCATS)
Results filed as inconclusive are left out. Values without a mark were called inactive. The source made the active and inactive calls. The call rests on the fitted dose curve; in most records, active means well fitted activation curve with a large enough effect; inconclusive means small, poorly fitted or top-dose-only effect; inactive means flat fitted curve, though single readings scatter. Where a SMILES comes first, the peptide text is derived from it. The star is where a group is joined. Cbz = O=C(OCc1ccccc1)*

biological target: Cellular tumor antigen p53 (Homo sapiens) (UniProt P04637); test: Primary qHTS for small molecule compounds that upregulate eGFP-tagged delta133p53alpha (in C-terminal) cells. (AID 2060324); details: NCI-H358 delta133p53alpha-eGFP (C-terminal tag), GFP fluorescence imaging, 24 h; series mostly up to 57.5 µM; GFP increase (activation): at the top concentration
Sequence (P04637 whole entry, looked up): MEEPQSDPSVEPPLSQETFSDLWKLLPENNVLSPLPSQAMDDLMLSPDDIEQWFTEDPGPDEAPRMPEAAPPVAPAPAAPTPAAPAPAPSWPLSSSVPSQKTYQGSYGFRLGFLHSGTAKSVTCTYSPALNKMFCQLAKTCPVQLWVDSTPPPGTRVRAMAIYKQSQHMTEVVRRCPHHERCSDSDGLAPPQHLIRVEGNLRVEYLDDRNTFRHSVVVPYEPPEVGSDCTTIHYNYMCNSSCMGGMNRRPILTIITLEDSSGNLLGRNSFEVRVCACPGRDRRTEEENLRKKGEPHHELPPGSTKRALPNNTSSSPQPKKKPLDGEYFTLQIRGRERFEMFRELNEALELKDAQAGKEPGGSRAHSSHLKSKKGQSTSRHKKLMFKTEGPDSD
In short: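 Read-out: gated-cell GFP peak intensity (laser scanning cytometer), plate-normalized with DMSO as 0% activity, after 24 h compound exposure at 37C. Cells were C-terminal eGFP-tagged delta133p53alpha NCI-H358, doxycycline-induced (100 ng/ml, 24 h) before plating.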

Row | Structure (SMILES) | GFP increase (activation) | Potency
1 | NCCCCC(=O)O | 5.58% | 
2 | CCc1ccc2c(-c3cccc(Cl)c3)nc(=O)n(CC)c2n1 | -8.81% | 
3 | CNC1(C)C2CCC(C2)C1(C)C (stereo not given) | -2.6% | 
4 | C[C@@]1(C2CCCC2)Cc2cc(OCC(=O)O)c(Cl)c(Cl)c2C1=O | -4.81% | 
5 | C[N+](C)(C)CCCCCC[N+](C)(C)C |  | inactive
6 | COc1cc2nc(N3CCN(C(=O)C4COc5ccccc5O4)CC3)nc(N)c2cc1OC (stereo not given) | -3.46% | 
7 | NC(N)=NC(=O)Cc1c(Cl)cccc1Cl | -1.93% | 
8 | Nc1ncnc2c1nc(Sc1ccc(Cl)cc1)n2[C@H]1OC2COP(=O)(O)O[C@@H]2C1O (stereo not given in full) | -0.245% | 
9 | Nc1ccc(-c2nc3ccc(-c4nc5ccc(N)cc5[nH]4)cc3[nH]2)cc1 | 2.16% | 
10 | CC(C)CC(NP(=O)(O)O[C@@H]1O[C@@H](C)[C@H](O)[C@@H](O)[C@H]1O)C(=O)NC(Cc1c[nH]c2ccccc12)C(=O)O (stereo not given in full) | 6.32% | 
11 | CCCCCCCCc1ccc(-c2ccc(C(=O)O)cc2)cc1 | -2.17% | 
12 | CC(C)[C@H](NC(=O)OCc1ccccc1)C(=O)N[C@H](C=O)Cc1ccccc1 (Cbz-Val-Phe-aldehyde) | 13.7% | 
13 | CC(CN(C)C)CN1c2ccccc2CCc2ccccc21 (stereo not given) | -1.24% | 
14 | O=C(O)c1cc([N+](=O)[O-])ccc1NCCCc1ccccc1 | 3.27% | 
15 | Nc1ncnc2c1ncn2[C@@H]1O[C@H](COP(=O)(O)CP(=O)(O)OP(=O)(O)O)[C@@H](O)[C@H]1O | 0.39% | 
16 | NCCCNCCSP(=O)(O)O | 0.616% | 
17 | CCCOc1ccccc1-c1nc2n[nH]nc2c(=O)[nH]1 | 5.57% | 
18 | NC(CCCP(=O)(O)O)C(=O)O (stereo not given) | -0.244% | 
19 | CN1CCCC1CCOC(C)(c1ccccc1)c1ccc(Cl)cc1 (stereo not given) | 16.4% | 
20 | Nc1nc(Cl)nc2c1ncn2[C@@H]1O[C@H](CO)[C@@H](O)[C@H]1O | 0.491% | 

Row | Structure (SMILES) | GFP increase (activation) | Potency
21 | NC1(C(=O)O)CCCCC1 | -10.2% | 
22 | CN/C(=C\[N+](=O)[O-])NCCSCc1ccc(CN(C)C)o1 | -5.85% | 
23 | N[C@H](CCCP(=O)(O)O)C(=O)O | 2.5% | 
24 | CC(=O)O[C@H]1CC2(C)[C@@H](C[C@@H](O)[C@H]3[C@@]4(C)CC[C@@H](O)[C@@H](C)[C@@H]4CC[C@@]32C)C1=C(CCC=C(C)C)C(=O)O (stereo not given in full) | -5.89% | 
25 | NCC(O)(CS(=O)(=O)O)c1ccc(Cl)cc1 (stereo not given) | 10.9% | 
26 | Nc1nc(N)c2nc(-c3ccccc3)c(N)nc2n1 | 8.97% | 
27 | O=C(Nc1ccccc1)c1cc([N+](=O)[O-])ccc1Cl | 2.28% | 
28 | CCCCNc1ccc(C(=O)OCCN(C)C)cc1 | 9.29% | 
29 | O=c1n(CCCN2CCN(c3cccc(Cl)c3)CC2)nc2ccccn12 | 0.405% | 
30 | CCCCCCCC/C=C\CCCCCCCC(=O)NCCO | -0.249% | 
31 | OC[C@H]1O[C@@H](n2cnc3c(NC4CCCC4)ncnc32)[C@H](O)[C@@H]1O | -15.3% | 
32 | CCCNC(C)C(=O)Nc1ccccc1C (stereo not given) | -10.6% | 
33 | NC(N)=NCc1cccc(I)c1 | 1.48% | 
34 | CC(=O)c1ccc(S(=O)(=O)NC(=O)NC2CCCCC2)cc1 | 8.87% | 
35 | C[C@]12CC[C@@H]3c4ccc(O)cc4C[C@@H](CCCCCCCCCS(=O)CCCC(F)(F)C(F)(F)F)[C@H]3[C@@H]1CC[C@@H]2O (stereo not given in full) | -9.52% | 
36 | OCC1O[C@H](O)C(Cl)C(O)C1O (stereo not given in full) | -5.39% | 
37 | CCN1CCCC1CNC(=O)c1cc(S(N)(=O)=O)ccc1OC (stereo not given) | -2.28% | 
38 | Cc1ccc([N+](=O)[O-])cc1S(=O)(=O)N(C)C | -1.84% | 
39 | CN1CCc2cc(Cl)c(O)cc2[C@@H](c2ccccc2)C1 | 1.07% | 
40 | CC(=O)OCC1=C(C(=O)O)N2C(=O)[C@@H](NC(=O)Cc3cccs3)[C@H]2SC1 | 0.0118% | 
